PubChem BioAssay (NCATS)
Unmarked numbers belong to inactive results. Inconclusive results are not listed. Calls of active or inactive are those of the source. Unless noted, calls come from the whole dose curve; as a rule, active = well fitted curve in either direction with a large enough effect (not every such curve was filed as active); inconclusive = small, poorly fitted or top-dose-only effect, or another doubt; inactive = flat fitted curve, though single readings scatter.

Assays:
[1] = target: Lysosomal acid glucosylceramidase (Homo sapiens) (UniProt P04062); experiment: Glucocerebrosidase-p2 (AID 348; in the data active = potency below about 10 µM; note: potency is the fitted concentration of half-maximal effect); conditions: purified GBA, blue fluorogenic substrate, 40 min
Lysosomal acid glucosylceramidase (Homo sapiens), sequence (P04062 whole entry, looked up): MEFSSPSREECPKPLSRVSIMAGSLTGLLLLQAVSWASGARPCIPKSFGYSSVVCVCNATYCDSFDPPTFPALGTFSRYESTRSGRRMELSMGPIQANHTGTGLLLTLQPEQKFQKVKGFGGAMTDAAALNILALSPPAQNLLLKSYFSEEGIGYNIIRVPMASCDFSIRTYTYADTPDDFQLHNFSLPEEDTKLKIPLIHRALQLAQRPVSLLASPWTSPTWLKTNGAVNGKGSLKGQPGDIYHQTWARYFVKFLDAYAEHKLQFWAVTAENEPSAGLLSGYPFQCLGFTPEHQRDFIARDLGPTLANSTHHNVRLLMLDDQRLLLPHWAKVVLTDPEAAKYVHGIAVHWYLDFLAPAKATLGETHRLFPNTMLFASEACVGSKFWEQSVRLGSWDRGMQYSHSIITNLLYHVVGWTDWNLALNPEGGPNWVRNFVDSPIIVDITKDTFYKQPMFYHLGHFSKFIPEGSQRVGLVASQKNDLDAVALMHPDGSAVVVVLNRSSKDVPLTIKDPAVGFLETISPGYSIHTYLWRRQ
Summary of the method: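 Normal human glucocerebrosidase (0.2 nM) with blue fluorogenic substrate (80 uM final) in citrate/phosphate pH 5.9 with 10mM sodium taurocholate, 0.01% tween-20; 40 min RT, NaOH/glycine stop; fluorescence Ex 365/Em 440; AC50 from a titration from 0.6 nM upwards.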

[2] = AP1 Signaling Pathway (AID 357); conditions: ME-180 AP-1-bla reporter, EGF-induced, beta-lactamase ratio, 5 h; at 7.69 µM (top of the series) unless noted; note: % is set by controls: 0 for no effect and ±100 for the full control effect
Summary of the method: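 AP-1-bla ME-180 cells with beta-lactamase reporter under AP-1 response element, stimulated with EC50 EGF; compounds titrated, 5 hours at 37 degrees Celsius. CCF4 read at 460/530 nm ratio; positive and negative modulators judged by AC50.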

[3] = NFAT Signaling Pathway (AID 444); conditions: Jurkat NFAT-bla M1, carbachol, beta-lactamase ratio, 5 h; at 7.69 µM (top of the series) unless noted;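 note: carbachol stimulus at about its EC50 of 1 µM final; % is set by controls: 0 for no effect and ±100 for the full control effect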
Summary of the method: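 Jurkat cells carrying an NFAT-driven β-lactamase reporter and co-transfected muscarinic M1 receptor were treated with compound plus carbachol (1 uM final, an EC50 level) for 5 h at 37 °C. CCF4 loading followed for 1 h at RT; 460/530 nm ratio gave %activity.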

[4] = Stat Signaling Pathway (AID 446); conditions: ME-180 (cervical carcinoma) SIE beta-lactamase reporter, IL-6 stimulated, 5 h; at 7.69 µM (top of the series) unless noted;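 note: ME-180 cervical cancer cells given 40 pM IL-6 alongside compound; SIE-controlled beta-lactamase reporter measured as 460/530 nm FRET emission ratio; % is set by controls: 0 for no effect and ±100 for the full control effect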
Summary of the method: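 Normalization used AC90 stimulation (300 pM IL-6) and AC90 inhibition (125 nM pan-JAK inhibitor at 40 pM IL-6). The underlying signal is SIE-driven beta-lactamase in ME-180 cells after 5 h IL-6 exposure with compound.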

[5] = target: Glucocorticoid receptor (Homo sapiens) (UniProt P04150); experiment: GR-GFP Redistribution (AID 450;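 active = compounds whose dose series gives a full or clear partial fitted curve of increased nuclear translocation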; note: potency is the fitted concentration of half-maximal effect); conditions: U2OS GR-GFP nuclear translocation, laser cytometry, 2 h
Glucocorticoid receptor (Homo sapiens), sequence (P04150 whole entry, looked up, the tested form may be a part): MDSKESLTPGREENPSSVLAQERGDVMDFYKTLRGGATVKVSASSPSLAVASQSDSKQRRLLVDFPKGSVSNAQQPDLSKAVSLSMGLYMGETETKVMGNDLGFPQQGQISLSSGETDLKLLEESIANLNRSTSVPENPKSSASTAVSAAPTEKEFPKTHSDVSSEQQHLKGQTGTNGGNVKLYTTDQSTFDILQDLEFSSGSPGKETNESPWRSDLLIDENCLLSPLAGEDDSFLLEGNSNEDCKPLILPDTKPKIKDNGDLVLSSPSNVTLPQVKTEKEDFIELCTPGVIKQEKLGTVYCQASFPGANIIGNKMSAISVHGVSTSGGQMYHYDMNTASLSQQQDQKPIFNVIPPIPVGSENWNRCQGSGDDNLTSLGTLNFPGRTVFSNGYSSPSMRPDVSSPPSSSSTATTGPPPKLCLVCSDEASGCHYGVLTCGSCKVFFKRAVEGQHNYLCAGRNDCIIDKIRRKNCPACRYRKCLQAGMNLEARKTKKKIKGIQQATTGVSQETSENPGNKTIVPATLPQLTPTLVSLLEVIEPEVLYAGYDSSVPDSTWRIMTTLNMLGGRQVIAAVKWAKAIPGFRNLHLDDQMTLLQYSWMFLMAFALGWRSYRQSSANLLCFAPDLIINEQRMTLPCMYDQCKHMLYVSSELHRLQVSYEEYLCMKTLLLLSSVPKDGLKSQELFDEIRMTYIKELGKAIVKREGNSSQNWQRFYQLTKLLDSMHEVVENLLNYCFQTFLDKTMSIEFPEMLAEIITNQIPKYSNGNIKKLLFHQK

[6] = target: Glucocorticoid receptor (Homo sapiens) (UniProt P04150); experiment: GR-EFC Redistribution (AID 451; calls by dose curve; note: potency is the fitted concentration of half-maximal effect); conditions: CHO-K1 GR-EFC translocation, beta-gal luminescence, 2 h
Summary of the method: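 CHO-K1 cells stably expressing nuclear-localized β-gal enzyme acceptor and GR fused C-terminally to the enzyme donor fragment; ligand-driven nuclear translocation restores β-gal by complementation. Compounds titrated up to 46 uM final, 2 h at 37 °C; luminescence read.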

[7] = target: Mitogen-activated protein kinase 10 (Mus musculus) (UniProt Q61831); experiment: JNK3 AlphaScreen Assay (AID 530); conditions: JNK3 lysate, c-Jun phosphorylation; series mostly up to 57.1 µM;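 note: kinase came from lysate of stimulated human HepG2 cells; signal reports phosphorylation of biotinylated GST-cJun 1-79 at Ser73 with 10 µM ATP; % is set by controls: 0 for no effect and ±100 for the full control effect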
Summary of the method: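 Biotinylated GST-cJun(1-79) served as substrate for JNK3 in HepG2 lysates stimulated with IL-1beta and TNF-alpha. ATP was 10 uM final, pH 7.6. Ser73 phosphorylation was quantified by AlphaScreen (680 nm excitation).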

[8] = target: 3',5'-cyclic-AMP phosphodiesterase 4B (Homo sapiens) (UniProt Q07343); experiment: qHTS Assay for Inhibitors of PDE-IV (AID 607; active = well fitted activation curve with a large enough effect in the main read-out, with a control signal flat, not every such curve was filed as active; note: % of control where 0% means no effect); conditions: HEK293 ACTOne CNG channel cells, membrane potential fluorescence; series mostly up to 22.9 µM
3',5'-cyclic-AMP phosphodiesterase 4B (Homo sapiens), sequence (Q07343 whole entry, looked up): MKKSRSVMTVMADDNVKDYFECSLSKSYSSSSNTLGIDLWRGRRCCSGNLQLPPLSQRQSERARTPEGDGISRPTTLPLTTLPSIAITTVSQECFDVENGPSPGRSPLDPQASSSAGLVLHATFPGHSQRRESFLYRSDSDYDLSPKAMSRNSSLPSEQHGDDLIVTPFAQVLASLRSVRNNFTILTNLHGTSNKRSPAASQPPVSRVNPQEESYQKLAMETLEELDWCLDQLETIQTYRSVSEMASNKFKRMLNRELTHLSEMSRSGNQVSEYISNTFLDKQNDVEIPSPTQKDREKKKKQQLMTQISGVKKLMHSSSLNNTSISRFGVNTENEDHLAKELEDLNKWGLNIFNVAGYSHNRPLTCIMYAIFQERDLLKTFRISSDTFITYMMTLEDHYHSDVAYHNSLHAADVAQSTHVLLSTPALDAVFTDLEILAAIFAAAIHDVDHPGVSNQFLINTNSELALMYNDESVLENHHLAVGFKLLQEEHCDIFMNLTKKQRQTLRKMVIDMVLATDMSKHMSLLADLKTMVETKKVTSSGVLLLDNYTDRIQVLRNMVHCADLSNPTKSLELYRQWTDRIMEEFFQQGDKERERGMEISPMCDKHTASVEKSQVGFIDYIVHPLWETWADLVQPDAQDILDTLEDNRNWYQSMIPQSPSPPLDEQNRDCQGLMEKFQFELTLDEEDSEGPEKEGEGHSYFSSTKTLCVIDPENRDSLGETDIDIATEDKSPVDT
Summary of the method: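 HEK293 ACTOne cells with CNG channel (1000/well), endogenous PDE4; membrane potential dye, compounds up to 22.9 uM final. Fluorescence Ex 535/Em 590; RO 20-1724 (100 uM final) as reference.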

[9] = target: Cytochrome P450 2C9 (Homo sapiens) (UniProt P11712); experiment: qHTS Assay for Inhibitors and Substrates of Cytochrome P450 2C9 (AID 883; active = well fitted curve in the direction sought with a large enough effect; an effect the other way counts as inactive or inconclusive; note: nearly all actives have a fitted effect of over 60% in size; note: potency is the fitted concentration of half-maximal effect); conditions: recombinant CYP2C9, luciferin-H luminescence, 60 min; series mostly up to 57.1 µM
Cytochrome P450 2C9 (Homo sapiens), sequence (P11712 whole entry, looked up): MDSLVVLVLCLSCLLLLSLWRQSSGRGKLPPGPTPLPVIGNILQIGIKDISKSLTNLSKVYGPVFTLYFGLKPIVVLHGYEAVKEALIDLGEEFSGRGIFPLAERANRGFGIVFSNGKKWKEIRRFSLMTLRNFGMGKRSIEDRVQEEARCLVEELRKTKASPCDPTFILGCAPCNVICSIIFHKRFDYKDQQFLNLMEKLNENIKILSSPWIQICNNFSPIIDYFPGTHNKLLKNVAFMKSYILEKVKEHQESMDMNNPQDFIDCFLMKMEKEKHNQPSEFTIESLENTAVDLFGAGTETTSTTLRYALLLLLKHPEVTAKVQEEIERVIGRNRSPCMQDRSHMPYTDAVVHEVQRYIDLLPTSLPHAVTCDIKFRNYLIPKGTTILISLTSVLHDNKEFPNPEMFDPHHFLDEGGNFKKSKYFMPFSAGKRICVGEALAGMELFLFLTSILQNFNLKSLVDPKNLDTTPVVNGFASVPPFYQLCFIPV
Summary of the method: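 CYP2C9 deoxyluciferin hydroxylation, 37C, 60 min with NADPH regeneration; 10nM enzyme, 100uM Luciferin-H (KM). Glo detection reagent stopped reaction; luminescence normalized to sulphaphenazole (57uM) full inhibition.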

[10] = target: Cytochrome P450 2D6 (Homo sapiens) (UniProt P10635); experiment: qHTS Assay for Inhibitors and Substrates of Cytochrome P450 2D6 (AID 891; active = well fitted curve in the direction sought with a large enough effect; an effect the other way counts as inactive or inconclusive; note: nearly all actives have a fitted effect of over 60% in size; note: potency is the fitted concentration of half-maximal effect); conditions: recombinant CYP2D6, luciferin-ME EGE luminescence; series mostly up to 11.4 µM
Cytochrome P450 2D6 (Homo sapiens), sequence (P10635 whole entry, looked up): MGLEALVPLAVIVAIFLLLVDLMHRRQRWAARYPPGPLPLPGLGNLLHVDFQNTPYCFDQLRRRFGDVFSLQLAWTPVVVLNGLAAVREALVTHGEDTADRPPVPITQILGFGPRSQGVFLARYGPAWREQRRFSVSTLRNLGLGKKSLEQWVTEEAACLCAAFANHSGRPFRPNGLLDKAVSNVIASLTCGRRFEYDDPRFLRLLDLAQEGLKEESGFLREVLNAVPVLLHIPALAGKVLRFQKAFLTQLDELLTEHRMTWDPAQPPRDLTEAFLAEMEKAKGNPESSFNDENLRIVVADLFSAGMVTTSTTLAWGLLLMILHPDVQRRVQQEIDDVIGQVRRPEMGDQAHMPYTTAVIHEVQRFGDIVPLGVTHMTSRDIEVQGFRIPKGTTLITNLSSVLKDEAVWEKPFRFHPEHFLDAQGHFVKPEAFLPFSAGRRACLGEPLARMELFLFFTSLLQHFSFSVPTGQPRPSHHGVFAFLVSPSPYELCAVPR
Summary of the method: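 Luminescent read-out of luciferin formed by 5 nM human CYP2D6 demethylating 30 uM Luciferin-ME EGE (Km level) over 60 min at room temperature after NADPH regeneration addition. Data normalized to full inhibition by 1.43 uM quinidine.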

[11] = target: Cytochrome P450 1A2 (Homo sapiens) (UniProt P05177); experiment: p450-cyp1a2 (AID 410; calls by dose curve;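 note: -100% = full effect of reference inhibitor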); conditions: recombinant CYP1A2, luciferin-ME demethylation, luminescence; series mostly up to 11.4 µM
Cytochrome P450 1A2 (Homo sapiens), sequence (P05177 whole entry, looked up): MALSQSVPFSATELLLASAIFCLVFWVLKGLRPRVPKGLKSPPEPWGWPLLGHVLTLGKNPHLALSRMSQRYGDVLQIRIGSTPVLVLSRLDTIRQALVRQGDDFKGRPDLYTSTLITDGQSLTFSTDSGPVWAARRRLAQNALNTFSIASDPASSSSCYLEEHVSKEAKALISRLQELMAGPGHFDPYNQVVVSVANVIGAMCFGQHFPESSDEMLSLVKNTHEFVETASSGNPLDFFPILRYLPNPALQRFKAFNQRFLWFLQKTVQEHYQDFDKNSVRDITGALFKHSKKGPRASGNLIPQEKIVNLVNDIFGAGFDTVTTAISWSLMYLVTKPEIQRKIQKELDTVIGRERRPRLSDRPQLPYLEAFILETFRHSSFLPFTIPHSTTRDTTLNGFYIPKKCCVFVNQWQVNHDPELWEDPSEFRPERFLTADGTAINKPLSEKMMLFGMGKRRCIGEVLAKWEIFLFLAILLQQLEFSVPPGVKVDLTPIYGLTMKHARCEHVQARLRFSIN
Summary of the method: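 Read-out is luminescence from luciferin produced by CYP1A2 demethylation of Luciferin-ME (100uM, at Km). Detection reagent stopped the 60 min NADPH-dependent reaction; signals were normalized to 57 uM furafylline.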

[12] = target: Cytochrome P450 3A4 (Homo sapiens) (UniProt P08684); experiment: qHTS Assay for Activators of Cytochrome P450 3A4 (AID 885; active = well fitted curve in the direction sought with a large enough effect; an effect the other way counts as inactive or inconclusive; note: nearly all actives have a fitted effect of over 65% in size); conditions: recombinant CYP3A4, Luciferin-PPXE luminescence, 60 min; series mostly up to 57.1 µM
Cytochrome P450 3A4 (Homo sapiens), sequence (P08684 whole entry, looked up): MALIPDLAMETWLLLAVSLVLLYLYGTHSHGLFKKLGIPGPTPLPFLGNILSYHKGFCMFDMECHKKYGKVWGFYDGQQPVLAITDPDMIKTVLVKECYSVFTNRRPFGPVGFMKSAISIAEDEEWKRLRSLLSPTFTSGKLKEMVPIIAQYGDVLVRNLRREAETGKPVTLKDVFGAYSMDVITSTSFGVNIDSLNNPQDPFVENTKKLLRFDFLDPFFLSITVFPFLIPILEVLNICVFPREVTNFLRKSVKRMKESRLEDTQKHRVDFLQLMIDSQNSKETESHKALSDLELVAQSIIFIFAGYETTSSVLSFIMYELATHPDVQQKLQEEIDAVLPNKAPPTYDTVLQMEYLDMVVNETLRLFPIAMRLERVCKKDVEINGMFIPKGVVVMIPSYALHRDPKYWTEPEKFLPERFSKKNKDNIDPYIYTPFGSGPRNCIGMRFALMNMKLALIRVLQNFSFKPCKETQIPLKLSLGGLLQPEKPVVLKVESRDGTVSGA
Summary of the method: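 Human CYP3A4 dealkylates Luciferin-PPXE to luciferin, which luciferase detection converts to light. Substrate was at its KM (25uM), buffer 200mM KPO4, reaction 60 min at RT.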

[13] = target: Cytochrome P450 2C19 (Homo sapiens) (UniProt P33261); experiment: qHTS Assay for Inhibitors and Substrates of Cytochrome P450 2C19 (AID 899; active = well fitted curve in the direction sought with a large enough effect; an effect the other way counts as inactive or inconclusive; note: nearly all actives have a fitted effect of over 60% in size; note: potency is the fitted concentration of half-maximal effect); conditions: recombinant CYP2C19, luciferin-H EGE luminescence; series mostly up to 11.4 µM
Cytochrome P450 2C19 (Homo sapiens), sequence (P33261 whole entry, looked up): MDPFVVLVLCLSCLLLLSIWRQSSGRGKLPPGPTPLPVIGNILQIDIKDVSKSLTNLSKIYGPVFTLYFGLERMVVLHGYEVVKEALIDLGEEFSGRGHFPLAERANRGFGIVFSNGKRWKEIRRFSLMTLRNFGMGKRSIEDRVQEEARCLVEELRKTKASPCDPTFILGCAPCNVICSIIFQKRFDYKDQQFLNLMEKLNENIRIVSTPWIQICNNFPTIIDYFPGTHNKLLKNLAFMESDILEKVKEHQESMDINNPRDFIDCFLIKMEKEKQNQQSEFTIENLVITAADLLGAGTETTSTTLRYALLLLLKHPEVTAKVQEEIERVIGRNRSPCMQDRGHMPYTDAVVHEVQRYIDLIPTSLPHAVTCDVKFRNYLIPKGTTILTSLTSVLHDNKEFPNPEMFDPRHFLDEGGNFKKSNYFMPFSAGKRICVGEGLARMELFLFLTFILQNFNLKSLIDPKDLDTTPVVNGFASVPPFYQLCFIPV
Summary of the method: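 In 50mM KPO4, the reaction held 5nM enzyme and KM-level (10uM) Luciferin-H EGE; it ran 60 min at 37C after NADPH regeneration and a 10 min compound preincubation. Luminescence values were scaled to 57uM ketoconazole as complete inhibition.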

SMILES	Potency [1]	activity change, negative = inhibition [2] [%]	activity change, negative = inhibition [3] [%]	activity, negative = inhibition [4] [%]	Potency [5] [µM]	Potency [6] [µM]	activity change, negative = inhibition [7]	outcome [8]	Potency [9]	Potency [10]	activity change, negative = inhibition [11]	activity change, positive = activation [12]	Potency [13]	activity change, negative = inhibition [9]	Potency [11]
CC(C)[C@@H](Br)C(=O)NCC(=O)O	> 11.4 µM	5.1	0.167	11.3	> 46	> 9.22	4.52% [at 11.4 µM]								
O=C(O)C[C@H]1OCC=C2CN3CC[C@]45c6ccccc6N[C@@H]4[C@H]1[C@H]2C[C@H]35	> 11.4 µM	0.952	-1.05	-4.29	> 46	> 9.22	8.39% [at 11.4 µM]	inactive							
O.O.[NH-]C1(C(=O)O)CCCC1.[NH-]C1(C(=O)O)CCCC1.[Ni+2]	> 11.4 µM	8.54	-0.81	-5.65	> 46	> 9.22	-2.59% [at 11.4 µM]	inactive							
Cc1ccc(O)cc1 (tested in a mixture with another compound)	> 11.4 µM	3.77	9.05	-4.46	> 46	> 9.22	1.19% [at 11.4 µM]	inactive							
C[C@@](Br)(C(=O)O)[C@H](Br)C(=O)O	> 11.4 µM	3.08	17.1	8.31	> 46	> 9.22	1.39% [at 11.4 µM]	inactive							
CCCOC(=O)[C@@H]1[C@@H](C(=O)O)[C@H]2CC[C@@H]1O2	> 11.4 µM	5.41	-0.63	8.61	> 46	> 9.22	6.67% [at 11.4 µM]	inactive							
CC1=NN(c2ccccc2)C(=O)[C@@H]1N=Nc1ccc([As](=O)(O)O)c(O)c1	> 11.4 µM	6.32	12.3	-13.3	> 46	> 9.22	-2.32% [at 11.4 µM]	inactive	3.16 µM (active)	inactive					
O=[As](O)(O)c1ccc(NCc2ccccc2)cc1	> 11.4 µM	-4.31	11	11.2	> 46	> 9.22	1.56% [at 11.4 µM]	inactive		inactive					
CC[C@]1(OC(=O)CN)C(=O)OCc2c1cc1n(c2=O)Cc2cc3ccccc3nc2-1	> 11.4 µM				> 46		-1.42% [at 11.4 µM]	inactive			-17.6% [at 2.29 µM]				
CC[C@@H]1[C@@H]2Cc3ccc(O)cc3[C@@]1(CC)CCN2C	> 11.4 µM	-9.39	17.1	2.87			2.22% [at 11.4 µM]	inactive							
O=C(O)CN1CCN(CC(=O)O)CC(=O)[O][Hg][O]C(=O)C1	0.199 µM (active)	18.9		1.17			-1.36% [at 11.4 µM]	inactive	1.26 µM (active)	3.16 µM (active)		-78.1% [at 11.4 µM]	0.794 µM (active)		
NNc1c(C(N)=O)c2c(N)ncnc2n1[C@@H]1O[C@H](CO)[C@@H](O)[C@@H]1O	> 11.4 µM		6.43		> 46		-2.85% [at 11.4 µM]	inactive		inactive	-11.2% [at 2.29 µM]		inactive	-2.73% [at 11.4 µM]	
CCNCCC1(CC)C(=O)NC(=O)NC1=O	> 11.4 µM	0.916	11.4	2.13	> 46		3.87% [at 11.4 µM]	inactive							
O=C(O)[C@@H]1[C@H](C(=O)O)[C@]2(Cl)C(Cl)=C(Cl)[C@@]1(Cl)C2(Cl)Cl	> 11.4 µM		11.1	3.47	> 46	> 9.22	0.126% [at 11.4 µM]	inactive							inactive
CC(=O)O[C@H]1CC[C@H]2[C@@H]3CCC4=C[C@@H](C5SCCS5)[C@H](OC(C)=O)C[C@]4(C)[C@H]3CC[C@@]12C	> 11.4 µM	-2.54		0.282	> 46	> 9.22	5.72% [at 11.4 µM]	inactive							
